According to PubChem BioAssay AID493030 (The Scripps Research Institute Molecular Screening Center, 2011):
Hit rate of the full screen: of about 2,300 compounds, about 1,500 (65%) were called active.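 How the source made its calls: active means mean inhibition over three repeats above a set limit taken from the earlier primary screen (cut at about 30% in these data); inactive means the rest.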 The set was probably picked from earlier hits. The list is a sample of the results.

Biological target: Platelet-activating factor acetylhydrolase 2, cytoplasmic (Homo sapiens) (UniProt Q99487)
Test: inhibition of cytoplasmic PAF acetylhydrolase 2 – biochemical, fluorescence polarization, human, confirmation (AID 493030);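 further: inhibitor blocks binding of rhodamine activity probe so polarization falls; 0% = enzyme with DMSO and 100% = wells lacking PAFAH2 protein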
Details: recombinant PAFAH2, FP-rhodamine activity probe, at 3.39 µM, stronger effect = higher value

Compound | inhibition
COc1ccc(S(=O)(=O)N2CCOCC2)cc1NC(=O)CC1CC2CCC1C2 (stereo not drawn) | 60.8% (active)
Cc1ccc2c(=O)oc(N(C)C)nc2c1 | 38.2% (active)
Cc1ccc2c(c1)C1CN(C)CCC1N2C(=O)c1ccccc1NS(=O)(=O)c1ccc(F)cc1C (stereo not drawn) | 34.1% (active)
COc1ccc(NC(=O)CC(NC(C)c2ccccc2)C(=O)O)cc1 (stereo not drawn) | 1.53% (inactive)
O=C(COC(=O)c1ccco1)Nc1ccc(Cl)cn1 | 33.1% (active)
CS(=O)(=O)c1ccc(Cl)c(NC(=O)COC(=O)c2cccc(S(=O)(=O)N3CCCC3)c2)c1 | 21.3% (inactive)
CCS(=O)(=O)c1ccc(O)c(NC(=O)COc2ccc(Cl)cc2)c1 | 60.8% (active)
Cc1cc(C(=O)OCC(=O)Nc2ccc(F)c(F)c2)c(C)o1 | 74.4% (active)
CC(=O)Nc1ccc(C(=O)OCC(=O)Nc2ccc([N+](=O)[O-])cc2C(F)(F)F)cc1 | 34.5% (active)
O=C(COC(=O)c1ccc([N+](=O)[O-])o1)NC12CC3CC(CC(C3)C1)C2 | 46.4% (active)
O=C(COC(=O)c1n[nH]c2ccccc12)NCc1ccccc1 | 28.3% (inactive)
CC(C)c1ccc(NC(=O)COC(=O)c2ccc(CN3CCCC3=O)cc2)cc1 | 66.8% (active)
C=CCOc1ccc(/C=C/C(=O)OCC(=O)NC2CCCCCC2)cc1 | 77.1% (active)
CC(C)(C)c1csc(NC2=NS(=O)(=O)c3ccccc32)n1 | 29.4% (inactive)
CCCCN1Cc2c(nc3cc(-c4ccccc4)[nH]n3c2=O)C1=O | 5.46% (inactive)
CCC(C)(C)c1ccc(Oc2ccc(NC(=O)COC(=O)C3=COCCO3)cc2)cc1 | 61.5% (active)
CC(C)COC(=O)n1c(=O)oc2ccc(S(=O)(=O)N3CCCCC3)cc21 | 69.2% (active)
Cc1ccc(C(=O)OCC(=O)Nc2ccc(Cl)cn2)cc1S(=O)(=O)N1CCOCC1 | 54.4% (active)
O=c1oc(-c2ccco2)nc2sc3c(c12)CCCCC3 | 34.2% (active)
COc1cccc(C(=O)n2ccc(-c3cccs3)n2)c1 | 11.4% (inactive)
COc1ccc(C(=O)OCC(=O)NCC2CCCCC2)cc1S(=O)(=O)N1CCCc2ccccc21 | 60.8% (active)
Oc1oc(-c2ccccc2Br)nc1/C=N/c1ccccn1 | 52.6% (active)
COc1ccccc1Nc1nc(N)nc(CSC(=S)N2CCOCC2)n1 | 26.7% (inactive)
O=C(Nc1nnc(SCc2c(Cl)cccc2Cl)s1)C1CCCO1 (stereo not drawn) | 24% (inactive)
COc1ccccc1CNC(=O)COC(=O)c1cccs1 | 41.8% (active)

Compound | inhibition
O=C(O)c1ccccc1N=N/C(=N/Nc1cc(S(=O)(=O)O)ccc1O)c1ccccc1 | 8.84% (inactive)
O=C(COC(=O)c1ccccc1)Nc1cccc(S(=O)(=O)N2CCOCC2)c1 | 33.4% (active)
O=C(COC(=O)/C=C/c1ccc(S(=O)(=O)N2CCCCCC2)cc1)NCc1ccccc1Cl | 24.4% (inactive)
Cc1ccc(NC(=O)COC(=O)C2CC2)cc1S(=O)(=O)N1CCOCC1 | 61.3% (active)
O=C(COC(=O)c1ccccc1SCC(=O)NC1CCCCC1)NC1CCCCC1 | 73.7% (active)
Cc1ccc(-c2nc3c(cnn3-c3ccccc3)c(=O)o2)cc1 | 44% (active)
Cc1ccc(NC(=O)COC(=O)C2C3CC4OC(=O)C2C4C3)cc1Cl (stereo not drawn) | 76% (active)
COc1ccc(/C=N/N(C)C2=NS(=O)(=O)c3ccccc32)cc1OC | 9.39% (inactive)
CCc1ccc(C(=O)OCC(=O)NCC(F)(F)F)cc1 | 51.9% (active)
COc1ccc(C(=O)OCC(=O)NCCCc2ccccc2)cc1OC | 53.5% (active)
CC(=O)Nc1ccc(NC(=O)COC(=O)c2ccccc2C(=O)c2ccccc2)cc1 | 18.4% (inactive)
COc1cc(/C=C/C(=O)OCC(=O)NCCCc2ccccc2)ccc1O | 35.2% (active)
Cc1ccc(Cl)cc1NC(=O)COC(=O)C1CCCCC1 | 17.7% (inactive)
O=C(COC(=O)c1ccccc1SCC(=O)N1CCCC1)Nc1ccccc1OC(F)F | 25.9% (inactive)
O=C(COC(=O)c1ccc2c(c1)OCCO2)NCc1ccccc1Cl | 78.9% (active)
Cc1cc(C(=O)OCC(=O)Nc2ccccc2Cl)c(C)o1 | 31.5% (active)
O=c1[nH]n(-c2ccc([N+](=O)[O-])cc2)c(=O)c2ccccc12 | 32.6% (active)
Cc1c(Cl)cnc(NC(=O)COC(=O)C2CCCC2)c1Cl | 15.8% (inactive)
O=C(COC(=O)c1n[nH]c2ccccc12)Nc1ccccc1Br | 38.6% (active)
COc1ccc(/C=C/C(=O)OCC(=O)NCc2cccs2)cc1OC | 56.9% (active)
O=C(COC(=O)/C=C/c1ccc(Br)o1)Nc1cccc(S(=O)(=O)N2CCOCC2)c1 | 26.4% (inactive)
COc1cc(NC(=O)COC(=O)c2ccc([N+](=O)[O-])s2)cc(OC)c1OC | 35.9% (active)
Cc1ccc(F)cc1S(=O)(=O)Nc1cccc(C(=O)N2CCCC(C(N)=O)C2)c1 (stereo not drawn) | 12.6% (inactive)
COc1ccc(S(=O)(=O)N2CCOCC2)cc1NC(=O)Cc1c(F)cccc1Cl | 24.1% (inactive)
O=c1oc(-c2ccccc2NS(=O)(=O)c2ccc(Cl)cc2)nc2ccccc12 | 76.7% (active)

Compound | inhibition
Cc1ccc(/C=C/C(=O)OCC(=O)NCc2ccc(Cl)cc2)o1 | 42.2% (active)
O=C(NNC(=O)c1ccccc1O)c1ccccc1O | 20.3% (inactive)
COc1cc(C(=O)OCC(=O)NC23CC4CC(CC(C4)C2)C3)cc(OC)c1OC | 67.7% (active)
O=C(COC(=O)c1cccc(Cl)c1)NC1CCCCCCC1 | 67.1% (active)
COc1ccc(C(=O)OCC(=O)Nc2cccc(C(C)=O)c2)cc1OC | 79% (active)
CC(C)CNC(=O)COC(=O)/C=C/c1ccco1 | 70.3% (active)
O=C(COC(=O)c1cccnc1Cl)NC12CC3CC(CC(C3)C1)C2 | 74.8% (active)
O=C(COC(=O)c1cccs1)NCc1cccs1 | 45.9% (active)
CCN(CC)c1ccc(C(=O)OCC(=O)c2ccco2)cc1 | 40.6% (active)
CCOC(=O)CCCN1CC(O)=C(c2nc3ccccc3s2)C1=N | 28.1% (inactive)
O=C(COC(=O)c1ccc(F)cc1)Nc1ccc2c(c1)OCO2 | 72.8% (active)
Nc1ccc(C(=O)OCC(=O)NC2CCCc3ccccc32)cc1[N+](=O)[O-] (stereo not drawn) | 52.2% (active)
COc1ccc(S(=O)(=O)N2CCOCC2)cc1NC(=O)Cc1coc2cc(C)ccc12 | 46.8% (active)
CCc1c(SCCC(=O)O)nc2ccccc2c1C | -1.24% (inactive)
COCC1CCN(C(=O)c2ccc3oc(Cc4ccccc4)nc3c2)C1 (stereo not drawn) | 40.8% (active)
COc1ccc(C2=NN(c3nc4ccccc4s3)C(=O)C2)cc1 | 46.9% (active)
Cc1cccc(C(=O)OCC(=O)Nc2ccc(F)cc2)c1 | 81.4% (active)
CC(C)(C)c1ccc(/C=C2\Oc3c(ccc(O)c3CN3CCN(CCO)CC3)C2=O)cc1 | 66.7% (active)
O=C(c1cccnc1)N(c1cc2sc(=O)oc2c2ccccc12)S(=O)(=O)c1ccccc1 | 25% (inactive)
COc1ccc(/C=C/C(=O)OCC(=O)Nc2cccc(Oc3ccccc3)c2)c(OC)c1 | 34.4% (active)
CN(C)S(=O)(=O)c1cccc(NC(=O)COC(=O)/C=C/c2cccs2)c1 | 58.5% (active)
COc1ccc(OC)c(/C=C/C(=O)OCC(=O)Nc2ccc3c(c2)OCCO3)c1 | 48.2% (active)
O=C(OCc1cn(-c2ccc(Cl)c(Cl)c2)nn1)c1ccccc1Cl | 43.1% (active)
Cc1oc2cc(Br)c(O)c(Br)c2c1C(=O)c1ccccc1 | 49.5% (active)
Clc1ccccc1CSc1nnc(-c2ccco2)c(-c2ccco2)n1 | 16.4% (inactive)

Compound | inhibition
Cc1cc(C)cc(NC(=O)COC(=O)c2cc(C)oc2C)c1 | 61.5% (active)
Cc1cc(C(=O)COC(=O)C2CC2)c(C)n1-c1ccc(F)cc1 | 36.1% (active)
N#Cc1ccccc1Sc1ccccc1C(=O)OCC(=O)NC1CCCCC1 | 21.3% (inactive)
O=C(COC(=O)c1ccc2c(c1)OCCO2)NCc1ccccc1 | 45.8% (active)
O=C(COC(=O)C12CC3CC(CC(O)(C3)C1)C2)NC12CC3CC(CC(C3)C1)C2 | 77.7% (active)
COc1ccc(C(=O)ON=C2c3ccccc3-c3ccccc32)cc1OC | 68.7% (active)
COc1ccc(C(=O)OCC(=O)c2ccc(Cl)s2)c(OC)c1OC | 73.5% (active)
CCn1c(/C=N/NC(=O)c2ccc(OC)cc2)nc2ccccc21 | 6.41% (inactive)
CC(=O)c1c(C)[nH]c(C(=O)OCC(=O)NCCC(C)C)c1C | 22.4% (inactive)
O=[N+]([O-])c1ccc(C=Nc2ccc(Cl)cc2Cl)s1 | 7.11% (inactive)
O=C(COC(=O)c1cccs1)Nc1ccccc1Cl | 55.6% (active)
COc1cccc(NC(=O)COC(=O)/C=C/c2ccco2)c1 | 77.9% (active)
Cc1cccc(/C=N/NC(=O)CNc2cccc3ccccc23)n1 | 30.5% (active)
COc1ccc(/C=C/C(=O)OCC(=O)NC2CCCCCC2)cc1OC | 79.4% (active)
CCC(C)C(NC(=O)C1CCC(=O)N1C(=O)OCc1ccccc1)C(=O)NC(C(=O)N1CCCC1C(N)=O)C(C)CC (stereo not drawn) | 40.4% (active)
CC1=NN(c2ccc(Cl)c(C(=O)O)c2)C(=O)/C1=C/c1ccc(-c2ccccc2[N+](=O)[O-])o1 | 27.5% (inactive)
CC(=O)Oc1ccc(-c2nc3c(C)cccc3c(=O)o2)cc1 | 23.6% (inactive)
O=C(Nc1nnc(SCc2ccccc2Cl)s1)c1cccc([N+](=O)[O-])c1 | 22.6% (inactive)
N#Cc1cccc(NC(=O)COC(=O)c2ccccc2C(=O)c2ccc(Cl)c([N+](=O)[O-])c2)c1 | 34.2% (active)
COc1ccccc1CNC(=O)COC(=O)c1sc(C)nc1C | 21% (inactive)
O=C(COC(=O)C1CCCCC1)Nc1ccc([N+](=O)[O-])cc1 | 40.8% (active)
O=C(Cc1ccc(S(=O)(=O)N2CCOCC2)s1)NCCOc1ccccc1F | 30.5% (active)
CC(NC(=O)COC(=O)c1ccc2c(c1)OCO2)c1ccccc1 (stereo not drawn) | 45.8% (active)
